# Only some compounds are listed: those with a hit (about 2.3% of all), similar ones and a draw of the others.
# Tau fil binding: binders of human tau filaments | P10636 | recombinant tau filaments, thioflavin S fluorescence, 15 h; filaments grown with octadecylsulfate alongside compound | Potency, µM (top dose mostly 57.1 µM), without a hit: at the top dose activity change, negative = inhibition | hit rate 2% among 71,000 | AID 596;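 also: potency is read from the fitted curve at half-maximal effect; % is scaled to controls: 0 for no effect and ±100 for the full control effect; actives lower thioflavin S fluorescence by blocking filaments or displacing dye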
#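 Assay mix: 1 uM His-tagged tau, 30 uM sodium octadecylsulfate, thioflavine S dye in HEPES/NaCl/DTT buffer. Compound is added prior to the inducer. Fluorescence after 15 h at 37 C.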
# GFP derepression: epigenetic GFP locus derepression in mouse cells. mouse C127i GFP locus derepression, cytometry, 30 h. hit rate 0.09% among 68,000. Potency, µM (highest dose often 46.1 µM), inactives show at the highest dose GFP derepression (activation); also: % of control where 0% means no effect
#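 Derepression screen: silenced CMV-GFP reporter in murine C127i cells, 30 h compound incubation at 37 C, washed cells imaged by laser-scanning cytometer to enumerate GFP-expressing objects of 20 to 120 um.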
# ALOX15B inhib: inhibitors of human 15-lipoxygenase 2 (ALOX15B). O15296. purified 15hLO-2, xylenol orange hydroperoxide absorbance. Potency, µM (doses to about 57.1 µM), inactives show at the highest dose activity change, negative = inhibition, most hits filed as inhibitors. hit rate 0.56% among 110,000; also: potency is read from the fitted curve at half-maximal effect; % is scaled to controls: 0 for no effect and ±100 for the full control effect; nearly all actives have a fitted effect of over 60% in size
#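 Purified human 15hLO-2 (50 nM final) preincubated with compounds 15 min at room temperature in 25 mM Hepes pH 7.5, 0.01% Triton X-100, then 45 uM arachidonic acid added for 90 min; hydroperoxide detected via ferrous/xylenol orange, 573/405 nm absorbance ratio.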
# 15-hLO inh: 15-hLO (ALOX15) enzyme inhibition; hit rate 1.4% among 74,000; P16050; Potency, µM (highest dose often 57.1 µM), for the others: at the highest dose activity change, negative = inhibition, usual class: inhibitors; purified 15hLO-1, xylenol orange hydroperoxide absorbance; also: potency is read from the fitted curve at half-maximal effect; % is scaled to controls: 0 for no effect and ±100 for the full control effect; nearly all actives have a fitted effect of over 55% in size
# Target sequence (P16050 whole entry, looked up): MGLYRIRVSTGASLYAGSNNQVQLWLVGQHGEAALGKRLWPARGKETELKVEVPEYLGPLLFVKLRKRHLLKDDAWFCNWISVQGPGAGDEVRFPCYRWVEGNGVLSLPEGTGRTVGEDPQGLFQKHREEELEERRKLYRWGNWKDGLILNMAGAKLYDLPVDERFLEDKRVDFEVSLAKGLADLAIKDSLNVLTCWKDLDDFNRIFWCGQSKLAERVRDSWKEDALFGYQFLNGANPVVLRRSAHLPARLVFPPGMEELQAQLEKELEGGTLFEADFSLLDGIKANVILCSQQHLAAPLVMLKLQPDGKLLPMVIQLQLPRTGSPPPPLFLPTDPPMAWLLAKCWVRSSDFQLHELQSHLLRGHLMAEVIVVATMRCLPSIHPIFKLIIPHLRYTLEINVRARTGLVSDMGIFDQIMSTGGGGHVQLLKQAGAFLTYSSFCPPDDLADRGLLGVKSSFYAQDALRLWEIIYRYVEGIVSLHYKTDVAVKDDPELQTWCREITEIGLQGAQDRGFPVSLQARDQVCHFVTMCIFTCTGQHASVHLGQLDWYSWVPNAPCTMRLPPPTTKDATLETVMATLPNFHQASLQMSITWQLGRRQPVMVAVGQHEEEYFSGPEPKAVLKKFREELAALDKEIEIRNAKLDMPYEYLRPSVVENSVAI
#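 Purified human 15hLO-1 (40 nM final) in 25 mM Hepes pH 7.5, 0.01% Triton X-100 was preincubated with compound 15 min at room temperature, then reacted 6 min with 50 uM arachidonic acid; hydroperoxide detected by Fe-XO, 573/405 nm absorbance ratio.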
# HBB splice mod: hemoglobin beta splicing modulation. HBB splicing reporter cell assay, activation; EGFP reporter with mutant IVS2-654 intron; response scale: normalised to 500 nM splice-correcting PNA. Potency, µM (doses to about 46.1 µM), without a hit: at the highest dose activation, actives largely listed as activators. hit rate 0.06% among 65,000; also: potency is read from the fitted curve at half-maximal effect; 0% is about no effect
#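 Compounds were applied for 2 days to HeLa EGFP-654 cells, 500/well in Optimem with 2% FCS. The reporter's EGFP is disrupted by mis-splicing of beta-globin intron IVS2-654. Readout: summed well GFP fluorescence from 488 nm laser scanning; reference was 500 nM antisense […] 654 PNA.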
# Ub-GFP proteasome: proteasome inhibitors stabilizing ubiquitin-GFP reporter | 67,000 tested, under 10 active | Ubiquitin-GFP reporter cells, proteasome inhibition, GFP fluorescence; response scale: untreated = 0%, 10 µM MG-132 = 100% | Potency, µM (doses to about 45.9 µM), without a hit: at the top dose activation (GFP accumulation), usual class: activators; active = well fitted activation curve with a large enough effect, not every such curve was filed as active; inconclusive = small, poorly fitted or top-dose-only effect, or another doubt; inactive = no such curve, though single readings can be large or run the other way; also: potency is read from the fitted curve at half-maximal effect
#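 Proteasome blockade was scored as a rise in GFP-expressing U2OS cells carrying a ubiquitin(G76V)-GFP construct, imaged after 4 hr compound treatment at 37 °C across a 46 uM–2.9 nM series.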
# * = called active by the depositor; i = inactive; ? = inconclusive; / = no result shown; [ ] = another dose, or the depositor's remark. Unless noted, calls follow the shape of the dose curve; as a rule, active = well fitted curve in the direction sought with a large enough effect; inconclusive = small, poorly fitted or top-dose-only effect, or another doubt; inactive = no such curve, though single readings can be large; an effect the other way counts as inactive or inconclusive.
SMILES,Tau fil binding,GFP derepression,ALOX15B inhib,15-hLO inh,HBB splice mod,Ub-GFP proteasome
CN1CCN(C(=O)c2ccc(-n3c(=O)c(=O)[nH]c4ccccc43)cc2)CC1,/,/,/,-6%,/,/
CCSC1=N/C(=C\c2ccc(C(=O)O)cc2)C(=O)S1,13%,0%,-9%,4%,3%,-4%
CCc1ccc(NS(=O)(=O)c2ccc3[nH]cc(C(=O)NCC4CCCO4)c(=O)c3c2)cc1 (centres undefined),18%,1%,43%,-16%,-5%,-2%
COc1ccccc1CCn1c(=O)c(-c2cccc(Cl)c2)nc2cncnc21,13µM*,0%[9.22 µM],-1%,-23%,-1%,-4%
COc1cccc(C2=NC(C)(C)NC(c3ccccc3O)C2)c1 (centres undefined),-11%,0%,-1%,32µM*,1%,7%
N[C@@H](Cc1nn[nH]n1)C(=O)O,-9%[11.4 µM],7%[9.22 µM],-4%[11.4 µM],8%[11.4 µM],0%[9.22 µM],-4%[9.17 µM]
Nc1[nH]c(=S)[nH]c(=O)c1N=Nc1c(Br)cc(S(N)(=O)=O)cc1Br,-2%[11.4 µM],-2%[9.22 µM],-7%[11.4 µM],2%[11.4 µM],1%[9.22 µM],0%[9.17 µM]
CCOC(=O)c1cc2c(=O)n3ccccc3nc2n(Cc2ccccc2Cl)c1=N,/,0%[20.6 µM],-19%,/,/,/
CC(=O)Nc1nc(C)c(-c2csc(Nc3cccc([N+](=O)[O-])c3)n2)s1,/,/,-22%,/,/,/
NC1=N[C@H](c2ccc(Cl)cc2)N(c2ccc(S(N)(=O)=O)cc2)C(N)=N1,6%[11.4 µM],20%[9.22 µM],0%[11.4 µM],8%[11.4 µM],-1%[9.22 µM],-7%[9.17 µM]
O=C(O)CCc1ccc(-c2ccccc2)[nH]1,-7%[11.4 µM],5%[9.22 µM],1%[11.4 µM],-19%[11.4 µM],2%[9.22 µM],-4%[9.17 µM]
CCOC(=O)c1cc(-c2ccccc2)sc1NC(=S)Nc1cc(C)ccn1,/,/,10µM*,/,/,/
COc1ccc2[nH]cc(C(=O)CN3CCN(C4CCCCC4)CC3)c2c1,-8%,0%,6%,-6%,5%[1.84 µM],0%
CCCCCCCNS(=O)(=O)c1cccc2c(Cl)cccc12,40µM*,-1%,-11%,-17%[25.6 µM],/,-3%
CCn1c(SCC(=O)c2c[nH]c3ccccc23)nnc1-c1cccs1,54%,20µM*,-7%,-4%,?,12%
Oc1ccc(-c2nc3ncccn3c2Nc2ccc3c(c2)OCO3)cc1,-26%,-4%,-19%,10µM*,-2%,-8%
Cc1cc(-c2nnc(-c3ccccc3)c(-c3ccccc3)n2)c(C)o1,16µM*,27%,?,25µM*,-1%,-10%
NNC(=O)c1ccc[n+](CCc2ccccc2)c1,-5%[11.4 µM],-3%[9.22 µM],-2%[11.4 µM],9%[11.4 µM],2%[9.22 µM],-2%[9.17 µM]
Cc1onc(-c2ccccc2Cl)c1C(=O)OCC(=O)N1CCCc2ccccc21,-13%,6%,-2%,20µM*,-1%,1%
CN(C)c1cccc(C(=O)Nc2ccc(N3CCOCC3)cc2)c1,/,/,-1%,/,/,/
Cc1nc2cncnc2n(Cc2ccccc2Cl)c1=O,16µM*,2%[9.22 µM],-5%,12%,?,11%
O=c1[nH]c2ccc(Cl)cc2c(-c2ccccc2)c1CN1CCOCC1,13µM*,0%,2%,?,0%[57.5 µM],-3%
Cc1ccc(-c2ccc(/C=N/NC(=O)CN3CCCC3)o2)cc1Cl,/,/,63%,/,/,/
CN[C@]1(C)[C@@H]2CC[C@@H](C2)C1(C)C,1%,0%,-4%,8%,0%,7%
O=C(CC1N=C2c3ccccc3N=C(SCc3ccc(Cl)cc3)N2C1=O)NCc1ccco1 (centres undefined),-1%,0%,-17%,25µM*,0%,-7%
SMILES,Tau fil binding,GFP derepression,ALOX15B inhib,15-hLO inh,HBB splice mod,Ub-GFP proteasome
O=C(O)/C=C/C(=O)O,104%,/,-6%,-5%,0%,/
c1ccc2c(c1)ccc1cc3c(ccc4ccccc43)cc12,40%,/,6%,-1%,0%,/
CC1CCCCN1Cc1nc2c(c(=O)n(C)c(=O)n2C)n1Cc1c(F)cccc1Cl (centres undefined),i,/,/,25µM*,?,-11%
CCC[C@H](Sc1nc(N)nc2nc[nH]c12)C(=O)O,0%[11.4 µM],2%[9.22 µM],1%[11.4 µM],8%[11.4 µM],-1%[9.22 µM],-3%[9.17 µM]
COCC(=O)NCc1ccc2c(c1)cc(C)n2C,22%,6%,/,?,0%,-5%
Nc1[nH]n2c(=O)cc(-c3ccccc3)nc2c1N=Nc1ccccc1,/,/,-27%,/,/,/
c1ccc(-c2nc(NCCCN3CCOCC3)c3ccccc3n2)cc1,5µM*,4%,8%[2.29 µM],?,1%,4%
C[C@@H](NC(=O)/C(C#N)=C/c1ccc(O)c(O)c1)c1ccccc1,-42%,1%,?,?,/,-4%
Cc1ccc(O)c(N=CC2=C(O)c3ccccc3C2=O)c1,7.9µM*,-2%,?,?,1%,7%
C=CCn1c(N)c(C(=O)NCCC2=CCCCC2)sc1=S,-6%,0%,?,25µM*,-2%,8%
O=C(O)c1cc(Cl)cc(Cc2cc(Cl)cc(C(=O)O)c2O)c1O,2%[11.4 µM],-7%[9.22 µM],-10%[11.4 µM],2%[11.4 µM],1%[9.22 µM],-5%[9.17 µM]
O=C1S/C(=C\c2ccc(N3CCOCC3)o2)C(=O)N1Cc1ccc(F)cc1,/,/,5µM*,/,/,/
COc1ccc(NC2CS(=O)(=O)CC2NCc2ccco2)cc1 (centres undefined),-25%,-1%,-1%,16µM*,-3%,-2%
CN1CCc2nc(NC(=O)c3cccc(S(=O)(=O)N4CCc5ccccc54)c3)sc2C1,213%,1%,39%,16µM*,0%,7%
Cc1ccc(Nc2ncc3c(n2)CC(c2ccco2)CC3=O)c(C)c1 (centres undefined),?,-2%,-4%,20µM*,0%[0.369 µM],/
O=C1c2cccc([N+](=O)[O-])c2C(=O)N1c1ncn[nH]1,6%[11.4 µM],6%[9.22 µM],0%[11.4 µM],12%[11.4 µM],2%[9.22 µM],1%[9.17 µM]
COc1ccc(-c2cc(C(F)(F)F)n3nc(C(=O)Nc4cc(C)on4)cc3n2)cc1OC,1.6µM*,3%,-5%,8%,9%,-1%
O=C(O)c1ccc(C(=O)O)c(C(=O)Nc2ccc3c(c2)Cc2ccccc2-3)c1,-2%[11.4 µM],-1%[9.22 µM],-16%[11.4 µM],-3%[11.4 µM],4%[9.22 µM],1%[9.17 µM]
Cc1ccc(/C=C2\SC(=S)N(CC(=O)Nc3ncc(Cc4ccccc4Cl)s3)C2=O)cc1,/,/,13µM*,/,/,/
CC(=C/C=C/C(C)=C/C=C/C=C(C)/C=C/C=C(C)/C=C/C(=O)O)/C=C/C(=O)O,25µM*,/,-16%,5%,-1%,/
COc1cc2nc(=S)n3[nH]c(CCn4nc(C)cc4C)nc3c2cc1OC,5%,10µM*,-13%,3%,-1%,-9%
CCOC(=O)C1=C(C)NC(C)=C(C(=O)OC)[C@H]1c1cccc(Cl)c1Cl,3%,1%,-5%,-22%,-1%,-2%
O=c1c(O)cccc2cc(O)c(O)c(O)c12,/,/,-10%,4µM*,/,/

# Screening results from PubChem BioAssay.
